IL-1B inflam inh: qHTS for Inhibitors of Inflammasome Signaling: IL-1-beta AlphaLISA Primary Screen; AID 743279, 2014; 4.7% of 360,000 active; THP-1 LPS/ATP IL-1B secretion, AlphaLISA, 16 h; hits give low values; activity change, % at 57.5 µM; in the data active = activity change below about -50%; inconclusive = mostly about -30% to -49%
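THP-1 cells pretreated 1 hr with compounds (up to 57.5 uM final), then stimulated with LPS (250 ng/mL final) plus ATP (1.25 mM final); secreted IL-1B measured by AlphaLISA after 16 hr, decreased signal indicating inhibition.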
HT1080 IDH1KD tx: qHTS for induction of synthetic lethality in tumor cells producing 2HG: qHTS for the HT-1080-IDH1KD cell line | HT-1080 IDH1 knockdown viability, ATP luminescence, 48 h | Potency, µM (doses to about 46.1 µM), for inactives: at the top dose activity, negative = toxicity, actives largely listed as cytotoxic | 2% of 360,000 active | AID 686971, 2013;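 also: potency is read from the fitted curve at half-maximal effect; 0% = DMSO wells and -100% = cell-free medium wells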
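After a 2 h attachment period, IDH1KD HT-1080 cells took pin-transferred compound for 48 h at 37 °C; ATP-based luminescence after 10 min room-temperature reagent incubation reported viability.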
DT40 TDP1 CPT: qHTS for Inhibitors of human tyrosyl-DNA phosphodiesterase 1 (TDP1): qHTS in cells in presence of CPT; chicken DT40 Tdp1-/-;hTDP1 cells + 20 nM CPT, ATP luminescence, 48 h; 12% of 420,000 active; Potency, µM (doses to about 46.2 µM), for the others: at the top dose activity change, negative = growth inhibition, most hits filed as inhibitors; also: potency is read from the fitted curve at half-maximal effect; nearly all actives have a fitted effect of over 55% in size
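Chicken DT40 Tdp1-/- cells stably complemented with human TDP1 were seeded at 400 cells/well in medium containing 20 nM camptothecin, exposed to pin-transferred compounds, and grown at 37 °C for at least 48 hr. Viability was read as ATP luminescence.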
HT1080NT lethal: qHTS for induction of synthetic lethality in tumor cells producing 2HG: qHTS for the HT-1080-NT fibrosarcoma cell line; HT-1080-NT fibrosarcoma viability, CellTiter-Glo ATP luminescence, 48 h; Potency, µM (titrated, usually from 46.1 µM), for inactives: at the highest dose activity, negative = less viability, hits mostly cytotoxic; 1.6% of 360,000 active;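 also: NT is the 2HG producing partner of a matched IDH1 knockdown line; potency is read from the fitted curve at half-maximal effect; 0% = DMSO-treated cells and -100% = media-only wells without cells; nearly all actives have a fitted effect of over 55% in size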
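Compounds were tested in concentration-response format on HT-1080-NT cells for 48 hours at 37 degrees C. Cell viability came from CellTiter-Glo luminescence; curves were classified by r2, response magnitude and activity.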
DT40 TDP1 no CPT: qHTS for Inhibitors of human tyrosyl-DNA phosphodiesterase 1 (TDP1): qHTS in cells in absence of CPT; DT40 Tdp1-/- hTDP1 cells, no CPT, ATP luminescence, 48 h; Potency, µM (doses to about 46.2 µM), for inactives: top-dose activity change, negative = growth inhibition, most hits filed as inhibitors; 15% of 420,000 active; AID 686978, 2013; also: potency is read from the fitted curve at half-maximal effect; nearly all actives have a fitted effect of over 55% in size
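Chicken DT40 Tdp1-/- cells stably complemented with human TDP1 were seeded at 400 cells/well with DMSO in place of 20 nM camptothecin. After compound pinning, cells grew at least 48 hr at 37 °C; viability read by CellTiter-Glo luminescence.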
The depositor's hits bear a star; ! = a repeat was not active. Sampled rows, rich in hits. Any-hit rate of the full collection: about 19%. Unless noted, calls follow the shape of the dose curve; as a rule, active = well fitted curve in the direction sought with a large enough effect; inconclusive = small, poorly fitted or top-dose-only effect, or another doubt; inactive = no such curve, though single readings can be large; an effect the other way counts as inactive or inconclusive. Unless noted, % is scaled to controls: 0 for no effect and ±100 for the full control effect.

Results for CCC(C(=O)Nc1ccccc1F)N1C(=O)CN=C(c2ccccc2)c2ccccc21 (centres undefined) ?
DT40 TDP1 CPT: inconclusive; DT40 TDP1 no CPT: 23µM*

Results for CC(=O)OC1CC[C@@]2(C)C3CC(=O)[C@]4(C)C(C(C)=O)=CCC4C3CC[C@H]2C1 (some centres undefined) ?
DT40 TDP1 CPT: -4%; DT40 TDP1 no CPT: inconclusive

What do the screens show for `C=C1[C@@H](C)[C@H]2[C@H](Cc3ccccc3)NC(=O)[C@]23[C@H](OC(C)=O)/C=C/[C@](C)(O)C(=O)[C@@H](C)C/C=C/[C@H]3[C@@H]1O`?
DT40 TDP1 CPT: 0.18µM*; DT40 TDP1 no CPT: 0.14µM*

How did C=CCN1CC[C@]23c4c5ccc(O)c4O[C@H]2[C@@H](O)C=C[C@H]3[C@H]1C5 do in these assays?
DT40 TDP1 CPT: 7%; DT40 TDP1 no CPT: inconclusive

Results for C=CCn1c(O)c(Cc2ccc(OCC)cc2)c(=O)[nH]c1=O ?
IL-1B inflam inh: 9; HT1080 IDH1KD tx: 13%; DT40 TDP1 CPT: 24%; HT1080NT lethal: -2%; DT40 TDP1 no CPT: 0%

How did O=C(CNC(=O)c1cccc(S(=O)(=O)N2CCc3ccccc32)c1)Nc1ccccc1Br do in these assays?
IL-1B inflam inh: inconclusive; HT1080 IDH1KD tx: -13%; DT40 TDP1 CPT: inconclusive; HT1080NT lethal: -7%; DT40 TDP1 no CPT: inconclusive

Results for O=C(CCCOc1ccc(Cl)cc1Cl)Nc1cc(S(=O)(=O)N2CCOCC2)ccc1N1CCOCC1 ?
IL-1B inflam inh: inconclusive; HT1080 IDH1KD tx: -3%; DT40 TDP1 CPT: inconclusive; HT1080NT lethal: -13%; DT40 TDP1 no CPT: inconclusive

How did Cn1cc(/C=C(\C(=O)O)C(C(=O)O)=C2CCCCC2)c2ccccc21 do in these assays?
IL-1B inflam inh: 40; HT1080 IDH1KD tx: 5%; DT40 TDP1 CPT: 23µM*; HT1080NT lethal: -1%; DT40 TDP1 no CPT: 15µM*

What do the screens show for `N#CC1=C(N)Oc2c(c(=O)sc3ccccc23)C1c1cccnc1` (centres undefined)?
IL-1B inflam inh: 23; HT1080 IDH1KD tx: 4.6µM*; DT40 TDP1 CPT: 8.2µM*; HT1080NT lethal: 3.3µM*; DT40 TDP1 no CPT: 8.2µM*

How did CC(C)c1ccc(N2C(=O)NC(=O)/C(=C\c3cnc(-c4ccccc4)nc3)C2=O)cc1 do in these assays?
IL-1B inflam inh: -4; HT1080 IDH1KD tx: 10%; DT40 TDP1 CPT: inconclusive; HT1080NT lethal: 0%; DT40 TDP1 no CPT: inconclusive

Results for O=C(Nc1ccc(Cl)c(Cl)c1)O/N=C/c1ccncc1 ?
IL-1B inflam inh: -94*; HT1080 IDH1KD tx: 1%; DT40 TDP1 CPT: inconclusive; HT1080NT lethal: -17%; DT40 TDP1 no CPT: inconclusive

What do the screens show for `Cc1ncoc1C(=O)NCC1=C(c2ccc(S(C)(=O)=O)cc2)C[C@@H]2CC[C@H]1N2Cc1ccco1`?
IL-1B inflam inh: -7; HT1080 IDH1KD tx: 5%; DT40 TDP1 CPT: 2%; HT1080NT lethal: 4%; DT40 TDP1 no CPT: 4%

Results for CC(=O)OC1CC[C@@]2(C)C3CC[C@]4(C)C(=O)CCC4C3CC[C@H]2C1 (some centres undefined) ?
DT40 TDP1 CPT: inconclusive; DT40 TDP1 no CPT: -1%

What do the screens show for `O=C1Nc2ccc(Br)cc2C(c2ccccc2Cl)=NC1O` (centres undefined)?
IL-1B inflam inh: -10; HT1080 IDH1KD tx: -9%; DT40 TDP1 CPT: -17%; HT1080NT lethal: -2%; DT40 TDP1 no CPT: inconclusive

Results for CCc1ccc(N2C(=O)NC(=O)/C(=C/c3cccn3CCOc3ccc(C)cc3)C2=O)cc1 ?
IL-1B inflam inh: -16; HT1080 IDH1KD tx: 16%; DT40 TDP1 CPT: 26µM*; HT1080NT lethal: 20%; DT40 TDP1 no CPT: inconclusive

Results for COc1cc2c(cc1OC)[C@@H]1C(=O)c3ccc4oc(C(C)C)cc4c3OC1CO2 (some centres undefined) ?
DT40 TDP1 CPT: 0.65µM*; DT40 TDP1 no CPT: 0.29µM*

How did CN1C(=O)N(C)C(=O)C2(Cc3c(nc4ccccn4c3=O)N3CCc4ccccc4C32)C1=O (centres undefined) do in these assays?
IL-1B inflam inh: 32; HT1080 IDH1KD tx: 9%; DT40 TDP1 CPT: inconclusive; HT1080NT lethal: 8%; DT40 TDP1 no CPT: inconclusive

Results for c1ccc(N2CCCC3(CCNCC3)C2)nc1 ?
DT40 TDP1 CPT: inconclusive; DT40 TDP1 no CPT: 16µM*

What do the screens show for `CN(C)c1ccc(NC(=O)CN2C(=O)CN=C(c3ccccc3)c3cc(Cl)ccc32)cc1`?
IL-1B inflam inh: -62*; HT1080 IDH1KD tx: -13%; DT40 TDP1 CPT: inconclusive; HT1080NT lethal: 0%; DT40 TDP1 no CPT: inconclusive

Results for C#CCN1C(=O)S/C(=C\c2ccc(N3CCOCC3)cc2C)C1=O ?
IL-1B inflam inh: 0; HT1080 IDH1KD tx: 16%; DT40 TDP1 CPT: inconclusive; HT1080NT lethal: 12%; DT40 TDP1 no CPT: 7.3µM*

Results for CN(C)c1ccc(/C=C/C=C/c2sc3ccccc3[n+]2C)cc1 ?
IL-1B inflam inh: -90*; HT1080 IDH1KD tx: inconclusive; DT40 TDP1 CPT: 0.92µM*; HT1080NT lethal: 21µM*; DT40 TDP1 no CPT: 0.13µM*

How did CCOc1cc2c(cc1OCC)-n1cccc1C(c1cc(C)c(OC)cc1C)NC2 (centres undefined) do in these assays?
IL-1B inflam inh: -16; HT1080 IDH1KD tx: -16%; DT40 TDP1 CPT: 10µM*; HT1080NT lethal: -20%; DT40 TDP1 no CPT: 7.3µM*

How did CCOC(=O)c1c(C)n(Cc2ccccc2)c2ccc(O)cc12 do in these assays?
IL-1B inflam inh: -3; HT1080 IDH1KD tx: -20%; DT40 TDP1 CPT: -12%; HT1080NT lethal: -14%; DT40 TDP1 no CPT: -30%

How did O=C(NCc1cccnc1)C(Cl)(Cl)Cl do in these assays?
IL-1B inflam inh: 0; HT1080 IDH1KD tx: 10%; DT40 TDP1 CPT: 6%; HT1080NT lethal: 12%; DT40 TDP1 no CPT: 11%

How did CS(=O)(=O)N1CCC2(CCCN(Cc3ccncc3)C2)CC1 do in these assays?
DT40 TDP1 CPT: 0%; DT40 TDP1 no CPT: -3%

How did C[C@]12CCC(=O)CC1CCC1C2CC[C@]2(C)C(OC(=O)CCC(=O)O)CCC12 (some centres undefined) do in these assays?
IL-1B inflam inh: 17; HT1080 IDH1KD tx: 6%; DT40 TDP1 CPT: 17%; HT1080NT lethal: 9%; DT40 TDP1 no CPT: -29%

What do the screens show for `Cc1c(C(=O)c2cccc3ccccc23)c2cccc3c2n1[C@H](CN1CCOCC1)CO3`?
IL-1B inflam inh: -27; HT1080 IDH1KD tx: 9.2µM*; DT40 TDP1 CPT: 2.9µM*!; HT1080NT lethal: 15µM*; DT40 TDP1 no CPT: 4.6µM*!

What do the screens show for `COc1ccc(-c2cc(C(=O)N3CCC4(CC3)OCCO4)c3ccccc3n2)cc1`?
IL-1B inflam inh: -12; HT1080 IDH1KD tx: -14%; DT40 TDP1 CPT: inconclusive; HT1080NT lethal: -11%; DT40 TDP1 no CPT: inconclusive

Results for C[n+]1c(-c2ccccc2)cc(-c2ccc(O)cc2)cc1-c1ccccc1 ?
IL-1B inflam inh: inconclusive; HT1080 IDH1KD tx: -13%; DT40 TDP1 CPT: 18µM*; HT1080NT lethal: -22%; DT40 TDP1 no CPT: 21µM*

Bioassay records: PubChem BioAssay, National Center for Advancing Translational Sciences (NCATS)
